Source: the supplement of paper PMC10849652
Targets with a hit are over-represented here; the source holds about 7,900 in all. About 0.6% of all pairs of compound and target were hits. Unmarked numbers belong to inactive results.

compound: COC(=O)N[C@@H](C)CNc1nccc(-c2cn(C(C)C)nc2-c2cc(Cl)cc(NS(C)(=O)=O)c2F)n1 [encorafenib]; test: log2 fold change, soluble protein after heating vs DMSO (PISA); higher = thermal stabilisation; K562 cells, 10 uM, 30 min; active = over 0.2 and 3.5 SD of the protein, either way, in both replicates (recomputed)
In short: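 K562 cells (2×10^6 cells/mL) were treated with 10 μM compound for 30 min, and aliquots were heated for 3 min over 48°C-58°C. Pooled aliquots were extracted in PBS with 0.5% NP-40 at 4°C, and the supernatant after 21,000xg for 90 min was measured by TMTpro 16plex LC-MS/MS with channel sums equalised. Reported thermal stability, relative to control samples and from duplicates, is a log2 fold change.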

UniProt Q15021, sequence (Q15021 whole entry, looked up): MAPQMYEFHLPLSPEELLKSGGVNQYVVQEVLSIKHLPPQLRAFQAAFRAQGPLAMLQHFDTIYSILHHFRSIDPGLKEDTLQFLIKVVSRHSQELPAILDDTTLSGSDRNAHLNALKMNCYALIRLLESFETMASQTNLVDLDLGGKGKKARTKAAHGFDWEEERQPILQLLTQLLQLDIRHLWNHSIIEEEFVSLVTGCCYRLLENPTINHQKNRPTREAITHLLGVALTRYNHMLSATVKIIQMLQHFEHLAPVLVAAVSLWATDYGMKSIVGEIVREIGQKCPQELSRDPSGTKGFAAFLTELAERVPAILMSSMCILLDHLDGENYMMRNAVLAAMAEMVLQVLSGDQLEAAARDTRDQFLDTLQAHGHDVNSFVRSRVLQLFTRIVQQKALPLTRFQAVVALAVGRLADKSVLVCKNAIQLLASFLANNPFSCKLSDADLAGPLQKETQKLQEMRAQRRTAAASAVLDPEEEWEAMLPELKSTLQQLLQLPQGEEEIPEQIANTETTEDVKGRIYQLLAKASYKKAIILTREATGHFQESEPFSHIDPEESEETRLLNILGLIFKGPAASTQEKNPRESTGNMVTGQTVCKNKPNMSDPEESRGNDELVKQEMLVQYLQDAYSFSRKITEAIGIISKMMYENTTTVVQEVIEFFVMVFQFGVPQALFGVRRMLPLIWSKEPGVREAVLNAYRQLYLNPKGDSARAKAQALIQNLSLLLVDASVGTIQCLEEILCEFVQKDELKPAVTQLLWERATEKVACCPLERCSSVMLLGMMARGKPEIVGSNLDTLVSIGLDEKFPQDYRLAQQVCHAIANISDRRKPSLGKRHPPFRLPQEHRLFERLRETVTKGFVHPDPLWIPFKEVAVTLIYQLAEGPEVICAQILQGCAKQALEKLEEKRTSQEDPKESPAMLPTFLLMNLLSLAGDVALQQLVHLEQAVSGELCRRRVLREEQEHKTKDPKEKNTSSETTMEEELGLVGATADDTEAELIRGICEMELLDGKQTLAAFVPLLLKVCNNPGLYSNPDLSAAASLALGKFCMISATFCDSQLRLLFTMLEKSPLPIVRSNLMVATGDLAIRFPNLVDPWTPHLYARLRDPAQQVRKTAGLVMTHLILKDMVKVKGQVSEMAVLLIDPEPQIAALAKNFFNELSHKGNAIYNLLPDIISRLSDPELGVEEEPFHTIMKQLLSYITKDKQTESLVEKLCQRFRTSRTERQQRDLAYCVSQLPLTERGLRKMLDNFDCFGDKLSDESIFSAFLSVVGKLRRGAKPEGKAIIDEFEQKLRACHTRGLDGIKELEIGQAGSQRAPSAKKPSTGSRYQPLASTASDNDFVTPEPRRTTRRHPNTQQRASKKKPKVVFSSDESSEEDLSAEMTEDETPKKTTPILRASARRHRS
UniProt P00846, sequence (P00846 whole entry, looked up): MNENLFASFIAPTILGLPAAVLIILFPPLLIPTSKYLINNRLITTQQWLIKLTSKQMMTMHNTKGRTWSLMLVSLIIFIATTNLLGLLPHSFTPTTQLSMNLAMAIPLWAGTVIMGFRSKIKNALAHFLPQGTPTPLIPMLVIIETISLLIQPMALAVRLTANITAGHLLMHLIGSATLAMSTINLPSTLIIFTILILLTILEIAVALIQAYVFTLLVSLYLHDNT
UniProt Q9BZQ8, sequence (Q9BZQ8 whole entry, looked up): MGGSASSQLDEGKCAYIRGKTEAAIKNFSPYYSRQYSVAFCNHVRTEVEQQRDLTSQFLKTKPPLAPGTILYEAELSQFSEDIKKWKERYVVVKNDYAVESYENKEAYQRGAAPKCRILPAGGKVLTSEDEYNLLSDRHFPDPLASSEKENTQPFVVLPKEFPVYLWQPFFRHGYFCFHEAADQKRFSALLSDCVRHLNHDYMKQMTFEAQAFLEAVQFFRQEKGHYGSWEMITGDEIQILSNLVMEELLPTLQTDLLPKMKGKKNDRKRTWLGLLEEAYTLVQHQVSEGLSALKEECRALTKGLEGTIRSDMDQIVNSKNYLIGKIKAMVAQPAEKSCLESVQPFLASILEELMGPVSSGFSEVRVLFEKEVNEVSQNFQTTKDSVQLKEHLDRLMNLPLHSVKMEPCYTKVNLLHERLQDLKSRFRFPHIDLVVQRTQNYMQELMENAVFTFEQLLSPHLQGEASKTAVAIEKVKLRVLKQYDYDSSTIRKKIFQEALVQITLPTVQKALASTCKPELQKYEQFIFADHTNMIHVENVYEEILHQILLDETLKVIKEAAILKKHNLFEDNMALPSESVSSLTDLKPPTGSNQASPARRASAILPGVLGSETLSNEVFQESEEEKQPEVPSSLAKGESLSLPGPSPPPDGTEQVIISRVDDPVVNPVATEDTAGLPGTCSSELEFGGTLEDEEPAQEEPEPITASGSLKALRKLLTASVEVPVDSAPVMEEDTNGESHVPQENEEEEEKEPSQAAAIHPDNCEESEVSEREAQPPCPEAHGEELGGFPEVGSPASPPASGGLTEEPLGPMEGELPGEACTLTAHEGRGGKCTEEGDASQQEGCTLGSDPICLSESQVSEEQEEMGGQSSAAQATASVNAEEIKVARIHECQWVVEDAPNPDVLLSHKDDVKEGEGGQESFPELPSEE
UniProt Q9H1E3, sequence (Q9H1E3 whole entry, looked up): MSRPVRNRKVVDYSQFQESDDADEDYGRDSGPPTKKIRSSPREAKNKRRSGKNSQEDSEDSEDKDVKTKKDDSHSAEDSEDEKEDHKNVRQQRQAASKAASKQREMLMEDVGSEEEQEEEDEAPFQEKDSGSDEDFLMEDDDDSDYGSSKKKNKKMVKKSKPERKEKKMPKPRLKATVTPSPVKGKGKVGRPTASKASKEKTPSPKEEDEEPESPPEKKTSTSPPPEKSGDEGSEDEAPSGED
UniProt Q92621, sequence (Q92621 whole entry, looked up): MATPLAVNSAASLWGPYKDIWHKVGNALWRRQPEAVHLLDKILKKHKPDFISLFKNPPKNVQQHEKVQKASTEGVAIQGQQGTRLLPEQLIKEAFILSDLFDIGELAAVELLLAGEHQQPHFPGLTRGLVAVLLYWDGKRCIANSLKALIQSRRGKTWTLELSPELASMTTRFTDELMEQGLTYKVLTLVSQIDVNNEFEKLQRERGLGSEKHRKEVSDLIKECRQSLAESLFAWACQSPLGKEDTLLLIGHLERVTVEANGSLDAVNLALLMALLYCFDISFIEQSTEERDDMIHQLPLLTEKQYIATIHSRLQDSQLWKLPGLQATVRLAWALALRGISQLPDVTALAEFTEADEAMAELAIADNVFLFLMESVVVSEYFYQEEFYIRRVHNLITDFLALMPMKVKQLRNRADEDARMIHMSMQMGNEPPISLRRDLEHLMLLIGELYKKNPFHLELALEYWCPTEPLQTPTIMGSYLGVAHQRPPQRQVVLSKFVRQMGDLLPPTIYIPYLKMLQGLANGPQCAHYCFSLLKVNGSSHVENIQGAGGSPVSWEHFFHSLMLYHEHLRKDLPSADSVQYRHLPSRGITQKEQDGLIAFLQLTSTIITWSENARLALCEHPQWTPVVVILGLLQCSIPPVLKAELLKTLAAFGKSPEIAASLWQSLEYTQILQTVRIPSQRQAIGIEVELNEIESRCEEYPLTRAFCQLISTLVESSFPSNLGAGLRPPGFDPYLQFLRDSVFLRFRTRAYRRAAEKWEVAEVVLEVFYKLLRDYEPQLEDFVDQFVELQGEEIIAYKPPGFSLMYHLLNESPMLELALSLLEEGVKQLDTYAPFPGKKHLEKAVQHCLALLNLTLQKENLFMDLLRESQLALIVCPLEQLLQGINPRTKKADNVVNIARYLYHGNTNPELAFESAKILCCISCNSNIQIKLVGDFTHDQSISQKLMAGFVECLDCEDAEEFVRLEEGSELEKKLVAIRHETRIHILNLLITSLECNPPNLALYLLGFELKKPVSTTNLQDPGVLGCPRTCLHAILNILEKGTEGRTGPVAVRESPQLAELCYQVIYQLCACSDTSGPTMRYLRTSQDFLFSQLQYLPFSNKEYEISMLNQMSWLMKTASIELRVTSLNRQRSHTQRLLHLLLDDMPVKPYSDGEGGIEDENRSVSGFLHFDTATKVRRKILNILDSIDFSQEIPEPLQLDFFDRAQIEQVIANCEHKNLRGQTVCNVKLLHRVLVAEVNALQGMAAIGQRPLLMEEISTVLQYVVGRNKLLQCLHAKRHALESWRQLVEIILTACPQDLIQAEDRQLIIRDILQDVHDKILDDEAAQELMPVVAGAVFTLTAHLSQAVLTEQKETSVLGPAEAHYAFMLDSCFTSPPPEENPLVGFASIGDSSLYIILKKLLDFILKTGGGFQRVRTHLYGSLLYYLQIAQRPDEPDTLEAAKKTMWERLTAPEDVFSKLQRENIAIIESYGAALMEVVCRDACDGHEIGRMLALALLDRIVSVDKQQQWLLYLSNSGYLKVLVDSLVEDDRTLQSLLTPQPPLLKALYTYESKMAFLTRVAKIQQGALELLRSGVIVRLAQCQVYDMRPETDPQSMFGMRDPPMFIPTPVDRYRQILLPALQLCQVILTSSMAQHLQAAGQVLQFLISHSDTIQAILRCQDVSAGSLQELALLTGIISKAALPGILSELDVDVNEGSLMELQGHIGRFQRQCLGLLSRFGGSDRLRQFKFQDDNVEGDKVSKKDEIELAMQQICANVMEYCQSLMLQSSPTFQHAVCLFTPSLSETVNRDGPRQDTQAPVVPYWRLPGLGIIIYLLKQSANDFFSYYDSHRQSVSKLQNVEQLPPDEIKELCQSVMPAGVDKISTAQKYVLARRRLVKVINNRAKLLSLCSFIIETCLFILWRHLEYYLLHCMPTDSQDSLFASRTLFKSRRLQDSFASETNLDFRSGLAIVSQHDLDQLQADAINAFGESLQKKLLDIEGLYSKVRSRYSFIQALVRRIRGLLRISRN
UniProt P49914, sequence (P49914 whole entry, looked up): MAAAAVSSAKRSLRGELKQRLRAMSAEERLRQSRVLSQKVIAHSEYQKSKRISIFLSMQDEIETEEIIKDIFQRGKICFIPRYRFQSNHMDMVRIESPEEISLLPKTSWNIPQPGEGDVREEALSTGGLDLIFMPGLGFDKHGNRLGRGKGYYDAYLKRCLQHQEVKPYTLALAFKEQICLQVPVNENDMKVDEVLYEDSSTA

Row | Target | log2 fold change
1 | NOB1 (UniProt Q9ULX3) | 0.007
2 | MRPS25 (UniProt P82663) | -0.016
3 | NACC1 (UniProt Q96RE7) | 0.13
4 | NEMP1 (UniProt O14524) | -0.039
5 | MTHFD1 (UniProt P11586) | 0.04
6 | OXSM (UniProt Q9NWU1) | -0.007
7 | MT-ATP6 (UniProt P00846) | 0.016
8 | OTUD4 (UniProt Q01804) | 0.036
9 | MRPL50 (UniProt Q8N5N7) | -0.01
10 | NFATC2 (UniProt Q13469) | 0.101
11 | NUP205 (UniProt Q92621) | 0.096
12 | MRPS24 (UniProt Q96EL2) | 0.08
13 | MINK1 (UniProt Q8N4C8) | 0.044
14 | NUP85 (UniProt Q9BW27) | 0.025
15 | NOP56 (UniProt O00567) | 0.057
16 | P4HA2 (UniProt O15460) | -0.019
17 | NCAPH (UniProt Q15003) | 0.057
18 | MRPS15 (UniProt P82914) | 0.039
19 | NA, A0A096LPI6 | -0.009
20 | NQO1 (UniProt P15559) | 0.005

Row | Target | log2 fold change
21 | NIBAN1 (UniProt Q9BZQ8) | 0.144
22 | MPHOSPH10 (UniProt O00566) | 0.214
23 | NCAPD2 (UniProt Q15021) | 0.11
24 | NFATC2IP (UniProt Q8NCF5) | 0.075
25 | NARS2 (UniProt Q96I59) | 0.008
26 | NMT2 (UniProt O60551) | 0.02
27 | MTHFS (UniProt P49914) | 0.007
28 | NUCKS1 (UniProt Q9H1E3) | -0.068
29 | MYH11 isoform 2 (UniProt P35749) | 0.001
30 | NUP160 (UniProt Q12769) | 0.038
31 | NDUFA12 (UniProt Q9UI09) | 0.05
32 | NUDT21 (UniProt O43809) | -0.015
33 | NCOA7 (UniProt Q8NI08) | 0.019
34 | MON2 isoform 5 (UniProt Q7Z3U7) | 0.026
35 | NMRAL1 (UniProt Q9HBL8) | -0.14
36 | NMNAT1 (UniProt Q9HAN9) | 0.147
37 | MND1 (UniProt Q9BWT6) | -0.15
38 | NUDT16 (UniProt Q96DE0) | -0.017
39 | NGLY1 (UniProt Q96IV0) | 0.159
